From PubChem BioAssay (NCI)
About 79,000 compounds went through this panel and 15% of them were active in at least one assay; those are over-represented in the sample as a whole. No stated cut-off is given here; in the data, active means growth inhibition above about 70%; inactive means the rest.

Key:
[1] = NCI Yeast Anticancer Drug Screen. Data for the rad52 strain (AID 147);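 further: 0% = growth of vehicle-treated control cultures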; conditions: S. cerevisiae rad52 mutant growth inhibition, hits give high values
How it was run: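 Screen used a yeast mutant impaired in DNA repair. After compound exposure, growth was measured. Values reflect inhibition compared with vehicle-treated cells.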

[2] = NCI Yeast Anticancer Drug Screen. Data for the wt1 strain (AID 149);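 further: 0% = growth of vehicle-treated wt1 cultures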; conditions: S. cerevisiae wt1 strain (SPY 50644) growth inhibition, hits give high values
How it was run: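 Readout: yeast growth inhibition, normalised to vehicle controls, in the wt1 strain exposed to test compounds.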

[3] = NCI Yeast Anticancer Drug Screen. Data for the rad50EPP+ strain (AID 151);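 further: 0% = growth of vehicle-treated control cultures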; conditions: S. cerevisiae rad50 mutant strain, hits give high values
How it was run: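 Exposing the rad50EPP+ strain to each compound, growth was compared with vehicle-only cultures to give inhibition.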

[4] = NCI Yeast Anticancer Drug Screen. Data for the rad50 strain (AID 155);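 further: 0% = growth of vehicle-only cultures of the same strain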; conditions: S. cerevisiae rad50 strain growth inhibition, hits give high values
How it was run: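 Compounds were tested on a yeast strain with an engineered DNA damage repair alteration; the reported value is growth inhibition normalised to vehicle treatment.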

[5] = NCI Yeast Anticancer Drug Screen. Data for the mec2-1 strain (AID 157); conditions: S. cerevisiae mec2-1 strain, hits give high values
How it was run: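 Readout is yeast growth inhibition, normalised to vehicle-treated controls, in the mec2-1 strain exposed to compound.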

[6] = NCI Yeast Anticancer Drug Screen. Data for the rad14 strain (AID 159);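 further: 0% = growth of vehicle-treated control cultures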; conditions: S. cerevisiae rad14 strain growth inhibition, hits give high values
How it was run: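 Compound-treated yeast with a defined DNA-repair lesion; growth inhibition normalised to vehicle-treated cultures.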

[7] = NCI Yeast Anticancer Drug Screen. Data for the sgs1 mgt1 strain (AID 161);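 further: 0% = growth of cultures given vehicle only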; conditions: S. cerevisiae sgs1 mgt1 strain, hits give high values
How it was run: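 Compounds are added to genetically altered yeast, and growth is compared with cultures given vehicle alone to give percent inhibition.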

[8] = NCI Yeast Anticancer Drug Screen. Data for the CLN2oe strain (AID 163);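 further: 0% = growth of vehicle-only control cultures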; conditions: S. cerevisiae CLN2oe strain, hits give high values
How it was run: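 Values reflect how much compound exposure reduced yeast growth, referenced to vehicle-exposed cells. Assay organism is a strain with a defined genetic change affecting cell-cycle control.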

[9] = NCI Yeast Anticancer Drug Screen. Data for the cln2 rad14 strain (AID 165);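 further: 0% = growth equal to vehicle treated cultures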; conditions: S. cerevisiae cln2 rad14 strain, hits give high values
How it was run: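 Relative to vehicle controls, growth inhibition of compound-treated cln2 rad14 yeast was recorded.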

[10] = NCI Yeast Anticancer Drug Screen. Data for the bub3 strain (AID 167); conditions: S. cerevisiae bub3 mutant strain, hits give high values
How it was run: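 Growth of a checkpoint-deficient yeast mutant is measured after compound exposure. Values represent inhibition relative to vehicle.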

[11] = NCI Yeast Anticancer Drug Screen. Data for the wt2 strain (AID 169);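 further: 0% = growth of vehicle-treated yeast cultures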; conditions: S. cerevisiae wt2 strain growth inhibition, hits give high values
How it was run: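 Values express reduction in yeast growth under compound treatment, referenced to vehicle-treated cells.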

[12] = NCI Yeast Anticancer Drug Screen. Data for the mlh1 strain (AID 171);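 further: 0% = growth of vehicle-treated control cultures of the same strain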; conditions: S. cerevisiae mlh1 strain growth inhibition, hits give high values
How it was run: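 Steps: expose the defined-mutant yeast strain to compound; expose a parallel culture to vehicle; measure growth; express compound effect as inhibition relative to the vehicle culture.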

[13] = NCI Yeast Anticancer Drug Screen. Data for the sgs1 strain (AID 173);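 further: 0% = growth of vehicle-only control cultures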; conditions: S. cerevisiae sgs1 mutant, hits give high values
How it was run: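 Treat defined-mutant yeast with compound; measure growth; calculate inhibition relative to vehicle-treated cells.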

[14] = NCI Yeast Anticancer Drug Screen. Data for the mlh1 rad18 strain (AID 175); conditions: S. cerevisiae mlh1 rad18 strain growth inhibition, hits give high values
How it was run: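 Test agents were incubated with a yeast strain of defined genotype (DNA damage repair defect). Inhibition of growth was derived by comparison with vehicle-exposed cultures.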

[15] = NCI Yeast Anticancer Drug Screen. Data for the rad18 strain (AID 177); conditions: S. cerevisiae rad18 mutant growth inhibition, hits give high values
How it was run: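 A genetically defined yeast mutant impaired in DNA damage repair was treated with test compounds, then its growth was measured against cultures receiving vehicle alone.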

[16] = at 5.0 µM (retest, dose inferred, filed as 0.5)
[17] = at 50.0 µM (retest, dose inferred, filed as 5.0)

Measured: growth inhibition

COC(=O)Oc1cc(Cl)c(Cl)cc1Cl
inactive: [1]; at 1.2 µM 0% | [1]; at 3.7 µM 0% | [1]; at 11.0 µM -1% | [1]; at 33.0 µM 4% | [1]; at 100.0 µM 9% | [2]; at 1.2 µM -1% | [2]; at 3.7 µM -2% | [2]; at 11.0 µM -3% | [2]; at 33.0 µM -4% | [2]; at 100.0 µM 0% | [3]; at 1.2 µM -1% | [3]; at 3.7 µM 0% | [3]; at 11.0 µM 7% | [3]; at 33.0 µM 2% | [3]; at 100.0 µM 1% | [4]; at 1.2 µM 0% | [4]; at 3.7 µM 0% | [4]; [16] 4% | [4]; at 11.0 µM -1% | [4]; at 33.0 µM 2% | [4]; [17] -5% | [4]; at 50.0 µM 30.8% | [4]; at 100.0 µM 10% | [5]; at 1.2 µM 0% | [5]; at 3.7 µM 4% | [5]; [16] -4% | [5]; at 11.0 µM 3% | [5]; at 33.0 µM 5% | [5]; [17] 23% | [5]; at 50.0 µM 21.4% | [5]; at 100.0 µM 8% | [6]; at 1.2 µM 0% | [6]; at 3.7 µM 0% | [6]; at 11.0 µM 2% | [6]; at 33.0 µM 5% | [6]; at 100.0 µM 9% | [7]; [16] 3% | [7]; [17] 1% | [7]; at 50.0 µM 30.1% | [8]; at 1.2 µM -4% | [8]; at 3.7 µM -3% | [8]; at 11.0 µM -7% | [8]; at 33.0 µM -6% | [8]; at 100.0 µM -4% | [9]; [16] 3% | [9]; [17] 52% | [9]; at 50.0 µM 22.6% | [10]; at 1.2 µM 1% | [10]; at 3.7 µM 3% | [10]; [16] 12% | [10]; at 11.0 µM 1% | [10]; at 33.0 µM 3% | [10]; [17] 4% | [10]; at 50.0 µM 36% | [10]; at 100.0 µM 3% | [11]; at 1.2 µM 0% | [11]; at 3.7 µM -2% | [11]; at 11.0 µM -2% | [11]; at 33.0 µM -2% | [11]; at 100.0 µM -1% | [12]; at 1.2 µM 1% | [12]; at 3.7 µM -2% | [12]; at 11.0 µM -7% | [12]; at 33.0 µM 3% | [12]; at 100.0 µM 13% | [13]; at 1.2 µM 0% | [13]; at 3.7 µM 0% | [13]; at 11.0 µM 1% | [13]; at 33.0 µM 3% | [13]; at 100.0 µM 10% | [14]; [16] 7% | [14]; [17] 19% | [14]; at 50.0 µM 11.8% | [15]; at 1.2 µM 0% | [15]; at 3.7 µM 5% | [15]; at 11.0 µM 6% | [15]; at 33.0 µM 9% | [15]; at 100.0 µM 20%
